For one assay, the system named is Staphylococcus aureus. Conditions: Concentration 32 ug.mL-1;; ASSAY_TEST Inhibition of Bacterial Growth; detection method Absorption (OD600); MEDIA CAMHB; plate type 384well; NBS; CORNING #3640; time 18 hr.
A further assay relates to Escherichia coli. The following applies: Concentration 32 ug.mL-1;; ASSAY_TEST Inhibition of Bacterial Growth; detection method Absorption (OD600); MEDIA CAMHB; plate type 384well; NBS; CORNING #3640; time 18 hr.

Structures are written as SMILES. Measured potencies and affinities stand elsewhere.

Inhibition data for 12 compounds are collected here from ChEMBL document CHEMBL4513146, “CO-ADD screening of Karazin Kharkiv National University (Ukraine) compounds”.

As a reminder, the Inhibition is the change of the read-out against control, counted positive when it falls.

As to `CCCn1c(=O)c2sccc2n2c(=O)n(Cc3ccc(Cl)cc3)nc12`, the Inhibition in the assay with Staphylococcus aureus is 1.51%; in the assay on Escherichia coli it was -6.17%.
On the same counts, the results for `O=C(Cn1nc2c(Oc3ccccc3)nccn2c1=O)Nc1ccccc1C(F)(F)F` are 2.85% and -0.6%.
The like results for `COc1ccc(NC(=O)c2ccc3nn(CC(=O)Nc4ccc(C(F)(F)F)cc4)c(=O)n3c2)cc1` were, in that order, 9.76% and -5.89%.
On the same counts, the results for `Cc1ccccc1Oc1nc2ccccc2n2c(=O)n(CC(=O)NCc3ccc4c(c3)OCO4)nc12` are 13.3% and 0.04%.
For `CC(C)c1ccc(NC(=O)CSc2nc3ccccc3n3cnnc23)cc1`, the Inhibition was 8.55% with Staphylococcus aureus and -4.05% in the assay with Escherichia coli.
On the same counts, the results for `Cc1ccc(NC(=O)Cn2nc3ccc(-c4ccc(C)c(C)c4)nn3c2=O)cc1` are 12.01% and -5.02%.
The like results for `Cc1cc(NC(=O)CSc2nc3ccccc3n3cnnc23)ccc1Br` were, in that order, 13.29% and 3.15%.
On the same counts, the results for `CC(C)c1nnc2c(SCC(=O)N3CCN(c4ccccc4F)CC3)nc3ccccc3n12` are -2.06% and -6.39%.
As for `O=C(Cn1nc2c(N3CCOCC3)nccn2c1=O)Nc1cc(C(F)(F)F)ccc1Cl`, the Inhibition with Staphylococcus aureus is recorded as 6.98%; with Escherichia coli, 4.52%.
On the same counts, the results for `C=Cc1ccc(CN(c2ccc3c(c2)OCO3)S(=O)(=O)c2ccc3nncn3c2)cc1` are 3.79% and -6.77%.
On the same counts, the results for `CCCCOc1ccc(-c2cc3c4nnc(SCC(=O)Nc5ccccc5Cl)n4ccn3n2)cc1` are 3.41% and -3.41%.
As to `O=c1c2nnc(-c3cccc([N+](=O)[O-])c3)n2ccn1-c1ccc(F)cc1`, the Inhibition is recorded as 13.28% with Staphylococcus aureus and -1.02% in the assay with Escherichia coli.
